Activity calls are given as the source filed them.
Columns and labels:
[1] = binders of probe aFSTL3 on microarray, primary screen, stem cell growth factor project, biochemical, small-molecule microarray, fluorescence 635/667 (AID 1064); conditions: higher = more signal;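 note: measures binding of the biotinylated anti-FSTL3 antibody to printed compounds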
[2] = binders from COS7 lysate, DM2A8 probe, primary screen, torsin A project, cell lysate, small-molecule microarray, fluorescence 635/667 (AID 1065); conditions: higher = more signal, COS7 lysate expressing mutant human TOR1A
[3] = binders of probe aFGF2 on microarray, primary screen, stem cell growth factor project, biochemical, small-molecule microarray, fluorescence 635/667 (AID 1067); conditions: higher = more signal;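 note: measures binding of biotinylated aFGF2 protein to printed compounds on slides; z-score merges feature fluorescence and signal-to-noise across triplicate slides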
[4] = binders of probe aFGF10 on microarray, primary screen, stem cell growth factor project, biochemical, small-molecule microarray, fluorescence 635/667 (AID 1071); conditions: higher = more signal;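 note: score merges 667 nm spot intensity and signal to noise from triplicate slides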
[5] = target: Neurogenic locus notch homolog protein 2 (Homo sapiens) (UniProt Q04721); test: Notch2 binders on small-molecule microarrays, primary screen, biochemical, small-molecule microarray, 635 nm fluorescence, stem cell growth factors (AID 1073); conditions: Notch2 binding, higher = more signal
Chain of Neurogenic locus notch homolog protein 2 (Homo sapiens) (Q04721 whole entry, looked up, canonical isoform): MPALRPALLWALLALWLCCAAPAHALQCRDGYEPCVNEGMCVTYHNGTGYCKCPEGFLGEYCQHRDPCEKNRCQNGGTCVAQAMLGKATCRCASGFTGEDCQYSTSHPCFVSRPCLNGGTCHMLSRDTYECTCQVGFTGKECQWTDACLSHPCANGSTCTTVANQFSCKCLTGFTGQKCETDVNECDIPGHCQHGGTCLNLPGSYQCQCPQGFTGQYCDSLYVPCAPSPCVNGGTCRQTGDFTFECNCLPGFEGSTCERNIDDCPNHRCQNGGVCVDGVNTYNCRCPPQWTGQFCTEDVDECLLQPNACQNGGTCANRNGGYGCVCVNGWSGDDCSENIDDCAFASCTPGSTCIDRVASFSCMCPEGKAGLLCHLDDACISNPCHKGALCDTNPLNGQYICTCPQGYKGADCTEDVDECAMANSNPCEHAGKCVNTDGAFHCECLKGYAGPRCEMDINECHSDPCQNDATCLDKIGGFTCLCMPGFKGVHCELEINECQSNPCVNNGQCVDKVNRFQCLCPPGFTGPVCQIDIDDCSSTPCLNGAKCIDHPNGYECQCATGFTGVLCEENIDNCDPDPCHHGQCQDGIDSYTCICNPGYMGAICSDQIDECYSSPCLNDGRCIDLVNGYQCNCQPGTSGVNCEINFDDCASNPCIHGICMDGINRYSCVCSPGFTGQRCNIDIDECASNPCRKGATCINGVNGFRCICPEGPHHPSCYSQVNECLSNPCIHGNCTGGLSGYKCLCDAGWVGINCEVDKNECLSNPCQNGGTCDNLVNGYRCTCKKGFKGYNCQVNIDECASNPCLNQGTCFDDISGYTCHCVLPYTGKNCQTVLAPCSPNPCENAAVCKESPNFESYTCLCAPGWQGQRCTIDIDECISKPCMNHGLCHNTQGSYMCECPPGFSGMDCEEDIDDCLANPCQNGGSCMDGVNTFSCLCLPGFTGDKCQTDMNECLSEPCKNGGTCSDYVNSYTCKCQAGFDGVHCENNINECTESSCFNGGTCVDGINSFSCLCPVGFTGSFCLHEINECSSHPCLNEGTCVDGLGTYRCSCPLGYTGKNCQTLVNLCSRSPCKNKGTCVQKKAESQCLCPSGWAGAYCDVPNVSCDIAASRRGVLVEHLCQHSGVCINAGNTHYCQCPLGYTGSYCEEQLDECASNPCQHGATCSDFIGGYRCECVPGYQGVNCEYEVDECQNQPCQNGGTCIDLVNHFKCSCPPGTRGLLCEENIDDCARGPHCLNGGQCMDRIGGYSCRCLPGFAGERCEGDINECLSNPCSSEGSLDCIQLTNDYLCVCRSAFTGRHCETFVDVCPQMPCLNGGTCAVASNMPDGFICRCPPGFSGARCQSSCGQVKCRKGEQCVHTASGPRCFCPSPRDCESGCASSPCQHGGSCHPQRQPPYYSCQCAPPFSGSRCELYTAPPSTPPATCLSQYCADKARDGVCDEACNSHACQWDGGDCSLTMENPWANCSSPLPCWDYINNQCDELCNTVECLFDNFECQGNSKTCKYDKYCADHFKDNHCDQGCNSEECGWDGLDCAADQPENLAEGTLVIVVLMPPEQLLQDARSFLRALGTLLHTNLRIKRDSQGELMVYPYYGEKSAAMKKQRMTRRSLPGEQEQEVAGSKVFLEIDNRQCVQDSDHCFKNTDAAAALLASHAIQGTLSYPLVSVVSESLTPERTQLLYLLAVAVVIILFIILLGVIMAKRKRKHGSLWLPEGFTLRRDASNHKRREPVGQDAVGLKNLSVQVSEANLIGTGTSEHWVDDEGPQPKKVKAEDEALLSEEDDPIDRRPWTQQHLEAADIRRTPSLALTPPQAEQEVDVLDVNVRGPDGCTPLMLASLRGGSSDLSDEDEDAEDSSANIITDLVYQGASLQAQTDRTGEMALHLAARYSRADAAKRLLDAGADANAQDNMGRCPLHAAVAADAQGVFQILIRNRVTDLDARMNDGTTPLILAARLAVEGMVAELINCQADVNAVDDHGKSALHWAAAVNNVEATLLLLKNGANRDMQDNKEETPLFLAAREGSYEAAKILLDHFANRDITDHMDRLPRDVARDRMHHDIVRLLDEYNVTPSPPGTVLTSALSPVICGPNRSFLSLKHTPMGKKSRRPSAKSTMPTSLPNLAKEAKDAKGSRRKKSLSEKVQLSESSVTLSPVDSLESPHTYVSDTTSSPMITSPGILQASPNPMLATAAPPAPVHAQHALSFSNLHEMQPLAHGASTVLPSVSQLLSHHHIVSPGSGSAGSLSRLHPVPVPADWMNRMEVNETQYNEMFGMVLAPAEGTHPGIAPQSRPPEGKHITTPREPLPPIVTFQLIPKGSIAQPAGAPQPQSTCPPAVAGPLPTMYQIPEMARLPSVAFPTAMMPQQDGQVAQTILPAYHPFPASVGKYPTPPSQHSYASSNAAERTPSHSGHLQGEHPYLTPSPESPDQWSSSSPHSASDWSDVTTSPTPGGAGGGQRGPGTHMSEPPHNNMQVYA

[6] = target: Pro-neuregulin-1, membrane-bound isoform (Homo sapiens) (UniProt Q02297); test: NRG1 binders on small-molecule microarrays, primary screen, psychiatric disease protein project, biochemical, small-molecule microarray, fluorescence 635/667 (AID 1075); conditions: NRG1 binding, 635 nm fluorescence, higher = more signal;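 note: score combines 667 nm spot fluorescence with signal to noise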
Chain of Pro-neuregulin-1, membrane-bound isoform (Homo sapiens) (Q02297 whole entry, looked up, the tested form may be a part, canonical isoform): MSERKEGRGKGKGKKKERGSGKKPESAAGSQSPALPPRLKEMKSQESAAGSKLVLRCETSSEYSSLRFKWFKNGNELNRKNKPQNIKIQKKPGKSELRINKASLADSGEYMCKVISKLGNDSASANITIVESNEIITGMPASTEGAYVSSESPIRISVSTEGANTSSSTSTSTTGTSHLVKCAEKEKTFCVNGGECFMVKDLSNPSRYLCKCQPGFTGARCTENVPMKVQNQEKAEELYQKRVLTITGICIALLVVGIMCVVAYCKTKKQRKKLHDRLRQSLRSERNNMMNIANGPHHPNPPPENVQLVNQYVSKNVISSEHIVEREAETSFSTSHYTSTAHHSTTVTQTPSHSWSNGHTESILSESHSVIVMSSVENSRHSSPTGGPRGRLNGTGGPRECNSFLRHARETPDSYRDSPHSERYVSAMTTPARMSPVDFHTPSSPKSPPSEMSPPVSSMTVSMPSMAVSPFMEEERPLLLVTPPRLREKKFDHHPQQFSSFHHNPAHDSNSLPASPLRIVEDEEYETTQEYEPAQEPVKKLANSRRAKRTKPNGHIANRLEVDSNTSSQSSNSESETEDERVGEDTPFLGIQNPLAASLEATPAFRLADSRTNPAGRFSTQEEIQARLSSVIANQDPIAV

[7] = system: Neuregulin-1 EGF-like domain; test: binders of neuregulin-1 EGF-like domain, primary screen, biochemical, small-molecule microarray, 635 nm fluorescence (AID 1081); conditions: small-molecule microarray binding, higher = more signal;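 note: binding of the protein to compounds printed on small-molecule microarray slides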
[8] = FRG1 promoter luciferase signal modulators, primary screen, FRG1 inhibition for FSHD, cell-based, C2C12 myotubes, firefly/Renilla luciferase, luminescence (AID 1084); conditions: higher = more signal, called active from +8 up or from −8 down
[9] = binders of probe aFST on microarray, primary screen, stem cell growth factor project, biochemical, small-molecule microarray, fluorescence 635/667 (AID 1086); conditions: higher = more signal;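 note: score merges 667 nm fluorescence with signal-to-noise of each printed compound spot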
[10] = binders of probe aHhip on microarray, primary screen, stem cell growth factor project, biochemical, small-molecule microarray, fluorescence 635/667 (AID 1087); conditions: higher = more signal;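 note: score merges spot fluorescence at 667nm with spot signal to noise ratio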
[11] = system: PRMT1 (protein arginine N-methyltransferase 1); test: PRMT1 binders on small-molecule microarrays, primary screen, biochemical, small-molecule microarray, 635 nm fluorescence (AID 1088); conditions: small-molecule microarray binding, higher = more signal;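 note: binding of Prmt1 protein to compounds spotted on small-molecule microarray slides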
[12] = yeast growth modulation, basal conditions, primary screen, YJM789 clinical isolate, OD600, 24 h (AID 1089);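 note: growth of clinical yeast isolate S. cerevisiae YJM 789 seeded 1000 cells per well; test concentration not given here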; conditions: S. cerevisiae YJM789 growth, higher = more signal, called active from +8 up or from −8 down
[13] = fission yeast growth modulation, primary screen, strain 972, OD600, 24 h, no modulator (AID 1090);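 note: basal condition with compound alone and no growth modifier present; test concentration not given here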; conditions: S. pombe 972 growth, higher = more signal, called active from +8 up or from −8 down
[14] = S. cerevisiae growth modulation with rapamycin, primary screen, strain BY4716, OD600, 96 h (AID 1091); conditions: higher = more signal, called active from +8 up or from −8 down; note: test concentration not given here
[15] = target: Torsin-1A-interacting protein 2 (Homo sapiens) (UniProt Q8NFQ8); test: LULL1 binders on small-molecule microarray, primary screen, cell lysate, human LULL1 lysate, 635/667 nm fluorescence (AID 1092); conditions: hLULL1 lysate binding, 635 nm fluorescence, higher = more signal;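 note: probe is lysate of COS7 cells overexpressing human LULL1; score merges per-feature 667 nm fluorescence with signal-to-noise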
Chain of Torsin-1A-interacting protein 2 (Homo sapiens) (Q8NFQ8 whole entry, looked up): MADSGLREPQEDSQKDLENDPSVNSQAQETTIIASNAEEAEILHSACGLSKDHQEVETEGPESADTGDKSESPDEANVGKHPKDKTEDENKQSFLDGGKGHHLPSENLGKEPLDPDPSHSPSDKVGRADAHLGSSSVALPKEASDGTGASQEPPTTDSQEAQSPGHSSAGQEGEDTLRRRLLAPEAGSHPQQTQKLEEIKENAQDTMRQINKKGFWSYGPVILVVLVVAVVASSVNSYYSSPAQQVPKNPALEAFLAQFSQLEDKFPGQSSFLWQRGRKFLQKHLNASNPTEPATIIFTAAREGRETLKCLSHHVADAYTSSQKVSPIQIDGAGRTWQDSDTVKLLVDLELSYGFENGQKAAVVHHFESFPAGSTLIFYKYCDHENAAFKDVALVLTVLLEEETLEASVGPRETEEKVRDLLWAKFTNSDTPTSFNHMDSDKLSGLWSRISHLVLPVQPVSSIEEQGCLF

[16] = E. coli growth modulation, two-sided OD650, primary screen, E. coli filamentation project, strain DRC41, 24 h (AID 1093); conditions: OD650, 24 h, higher = more signal, called active from +8 up or from −8 down;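 note: MC1000 strain lacking acrAB efflux and sulA so SOS filamentation is blocked; test concentration not given here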
[17] = small-molecule microarray binders of probe aLefty2, primary screen, biochemical, biotinylated probe, 635/667 nm fluorescence (AID 1094); conditions: higher = more signal;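 note: score merges spot fluorescence near 667 nm with spot signal-to-noise ratio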
[18] = system: Noggin (protein binding on small-molecule microarray); test: Noggin binders on small-molecule microarray, primary screen, biochemical, 635/667 nm fluorescence (AID 1095); conditions: 635 nm fluorescence, higher = more signal;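 note: score merges 667 nm feature fluorescence with signal to noise over triplicate slides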
[19] = target: Neurogenic locus notch homolog protein 3 (Homo sapiens) (UniProt Q9UM47); test: NOTCH3 binders on small-molecule microarray, primary screen, biochemical, 635/667 nm fluorescence (AID 1096); conditions: NOTCH3 binding, 635 nm fluorescence, higher = more signal
[20] = small-molecule microarray binders of probe aEGFR, primary screen, biochemical, biotinylated probe, 635/667 nm fluorescence (AID 1097); conditions: higher = more signal;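 note: probe is a biotinylated anti-EGFR antibody binding compounds printed on slides; score combines fluorescence near 667 nm and signal to noise of each spot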

SMILES	composite z-score [1]	composite z-score [2]	composite z-score [3]	composite z-score [4]	composite z-score [5]	composite z-score [6]	composite z-score [7]	z-score [8]	composite z-score [9]	composite z-score [10]	composite z-score [11]	z-score [12]	z-score [13]	z-score [14]	composite z-score [15]	z-score [16]	composite z-score [17]	composite z-score [18]	composite z-score [19]	composite z-score [20]
CN(C)C(=O)C1N=C(c2ccc(OCCCO)cc2)N(c2ccccc2)O1 (stereo not given)	-0.135	0.18	0.0097	0.929	1.19	0.869	1.39	4.85 (inactive)	0.514	0.107	1.56	-0.0944 (inactive)	-1.17 (inactive)	-0.582 (inactive)	1.72	1.15 (inactive)	-0.244	1.41	1.05	0.123
CCOC(=O)[C@H]1[C@@H]2C(=O)N3CCC[C@H]3[C@H](O[Si](C(C)C)(C(C)C)C(C)C)[C@H]2C=C2CCN(S(=O)(=O)c3ccc(C)cc3)C[C@H]21	-0.646	0.336	-0.118	0.248	0.966	0.319	1.08	-0.647 (inactive)	0.125	-0.164	1.55	-0.212 (inactive)	-0.772 (inactive)	1.04 (inactive)	2.38	-0.717 (inactive)	-0.0795	0.55	1.09	-0.0978
C=C(/C(=C/C[C@H](OC(=O)c1ccncc1)c1ccc(CO)o1)c1cc(C(=O)OC)ccc1OC)C(C)C	-0.259	0.816	-0.0097	1.08	0.238	0.928	1.23	-0.918 (inactive)	0.201	0.113	1.44	-0.0096 (inactive)	-0.515 (inactive)	-0.38 (inactive)	1.6	0.425 (inactive)	-0.116	0.424	1.02	-0.0902
CCOC(=O)C[C@H]1[C@H](OC(=O)c2ccccc2-c2ccccc2)[C@@H](NC(=O)c2ccc(-c3ccccc3)cc2)c2cc(OCCCO)ccc2N1C(=O)c1ccc2ccccc2n1	-0.405	0.286	-0.127	0.754	0.75	0.789	0.849	0.835 (inactive)	0.211	-0.145	1.02	0.214 (inactive)	0.632 (inactive)	0.723 (inactive)	1.11	-0.75 (inactive)	0.0332	0.427	0.592	0.2
COc1ccc(NC(=O)O[C@H]2[C@H](OC(=O)Nc3ccccc3)[C@@H](OC(=O)Nc3ccccc3)[C@@H](OC)O[C@@H]2CO)cc1	-0.279	0.672	-0.017	1.27	0.754	1.6	1.26	0.329 (inactive)	0.23	-0.0618	1.55	2.09 (inactive)	-0.0554 (inactive)	-0.758 (inactive)	3.27	-0.633 (inactive)	-0.0666	1.62	0.822	-0.0054
O=C1NC(=O)C2C1C=CC(C(O)CCc1ccccc1)N2Nc1ccc(Cl)cc1Cl (stereo not given)	1.18	1.42	0.153	0.229	1.39	1.34	1.1	1.19 (inactive)	1.55	0.011	0.23	-0.455 (inactive)	-2.05 (inactive)	0.0242 (inactive)	2.73	-0.748 (inactive)	0.379	-0.839	-0.0822	0.0122
CC(C)(C)N1CC=CC23O[C@@H]4C=CCOC(=O)[C@@H]4[C@H]2C(=O)N(CCCCCCO)[C@@H]3C1=O (stereo not given in full)	0.0157	-0.511	-0.178	-0.447	-0.947	-0.574	1.36	0.212 (inactive)	-0.867	-0.284	-0.911	-1.54 (inactive)	-1.27 (inactive)	-0.369 (inactive)	1.39	-0.351 (inactive)	-0.101	-1.27	-0.729	-0.163
CC(C)[Si](C#CCCCC#N)(O[C@H](c1ccccc1)c1cn([C@H](CO)Cc2ccccc2)nn1)C(C)C	-0.436	1.22	-0.168	0.202	0.873	1.44	1.21	-0.325 (inactive)	-0.337	0.0373	0.848	-2.62 (inactive)	-11.3 (active)	-4.64 (inactive)	1.25	1.4 (inactive)	-0.181	0.349	1.02	-0.0843
CC(C)C(CO)N1C(=O)[C@@H]2C3C(=O)OCCC/C=C\[C@H]3OC23C=CCN(C(C)(C)C)C(=O)[C@@H]13 (stereo not given in full)	-0.0102	-0.311	-0.133	-0.394	-1.02	-0.596	1.06	-0.241 (inactive)	-0.418	0.0274	-0.429	0.465 (inactive)	-0.415 (inactive)	0.0032 (inactive)	0.895	-0.787 (inactive)	-0.259	-0.733	-0.354	-0.259
CCOc1cc(C(O)C2C=CC3C(=O)N(c4ccccc4)C(=O)C3N2Nc2ccc(C#N)cc2)ccc1O (stereo not given)	-0.17	-0.223	0.0024	0.11	1.27	1	0.836	0.163 (inactive)	0.0472	0.0139	0.0034	0.453 (inactive)	1.15 (inactive)	0.726 (inactive)	3.3	-0.715 (inactive)	0.121	-0.167	-0.0195	-0.133
